# Test results from PubChem BioAssay AID740 (SRMLSC, 2007).
# Hit rate of the full screen: of about 96,000 compounds, about 65 (0.07%) were called active. Many of the other results were omitted from the sample, so actives are more common in it than they were. A number with no mark means an inactive call. Cut-off read from the data, not from the text of the source: active = inhibition above about 25%; inactive = the rest.
# Test: unspecified inhibition readout at 50 µM (AID 740)
# Settings: unspecified screen; active compounds read high
row,SMILES,inhibition
1,O=C(c1cc(-c2ccc(Cl)cc2)n(-c2cc(Cl)ccc2Cl)n1)N1CCOCC1,2.27%
2,CCOC(=O)CSc1nnc(C2CCCCC2)n1C,inactive
3,CCCCn1c(=O)c(C(=O)Nc2cnccn2)c(O)c2ccccc21,1.68%
4,CCNc1nc(NCC)nc(SCCOC(=O)COc2ccc(Cl)cc2Cl)n1,inactive
5,COc1ccc(C2NC(=S)NC3=C2CCc2cc(OC)ccc23)cc1 (configuration not stated),inactive
6,CCS(=O)(=O)Nc1ccc(-c2ccc(NS(=O)(=O)CC)c(OC)c2)cc1OC,0.7%
7,CC(NC(=O)c1ccc(NS(C)(=O)=O)cc1)c1ccccc1 (configuration not stated),1.26%
8,CC(=O)N=C1SC2CS(=O)(=O)CC2N1c1c(Cl)cccc1Cl (configuration not stated),0.54%
9,CCn1c(N2CCN(CC(=O)c3c[nH]c4ccccc34)CC2)nc2c1c(=O)[nH]c(=O)n2C,0.91%
10,CC(C)c1ccc(C(=O)N(c2ccccn2)C(C)c2ccco2)cc1 (configuration not stated),4.01%
11,O=C(c1cnn2c(C(F)(F)F)cc(-c3ccccc3)nc12)N1CCOCC1,37.1% (active)
12,COc1ccc(C(=O)OCC(=O)Nc2ccc(OC(F)F)cc2)c(OC)c1,inactive
13,O=C(COc1ccccc1)Nc1ccc(-c2nnc(-c3ccco3)o2)cc1,inactive
14,Cc1ccc(CSc2nnc(-c3cccnc3)o2)cc1,inactive
15,Cc1ccn2c(NC(=O)c3ccccc3)c(-c3cccs3)nc2c1,inactive
16,COC(=O)CSc1nnc([C@H](Cc2ccccc2)NC(=O)OC(C)(C)C)o1,0.67%
17,COc1ccc(Br)cc1C(=O)Nc1ccc(N2CCN(S(C)(=O)=O)CC2)cc1,0.77%
18,COC(=O)CC(NC(=O)c1ccco1)c1ccc(C(C)C)cc1 (configuration not stated),inactive
19,CC(=O)Nc1cc(-c2nn(C)c(=O)c3ccccc23)ccc1N1CCCCC1,inactive
20,CC(C)(C)c1ccc(S(=O)(=O)n2c(CN3CCOCC3)nc3ccccc32)cc1,0.34%
21,CCCn1ncc(C(=O)O)c1C,0.49%
22,Cc1cc2oc(C(=O)Nc3cccnc3)c(C)c2cc1C,inactive
23,CC(C)c1ccc(C2NC(=O)NC3=C2CCc2ccccc23)cc1 (configuration not stated),5.37%
24,Cn1c2ccccc2c(=O)c2c(=O)n(C3CCCCC3)c(-c3cccs3)nc21,47.1% (active)
25,CC1CCN(c2ccc(C(=O)NCc3cccs3)cn2)CC1,inactive
26,O=c1[nH]c2cccnc2n1Cc1ccccc1,88.8% (active)

row,SMILES,inhibition
1,CC(c1ccco1)N(C(=O)COc1ccc(Cl)cc1Cl)c1ccccn1 (configuration not stated),39.3% (active)
2,O=C(NCCN1CCOCC1)N1c2ccccc2Sc2ccccc21,0.23%
3,CC(C)(C)OC(=O)N[C@@H](Cc1ccccc1)c1nnc(SCC(=O)O)o1,0.84%
4,O=C(c1cnn2c(C(F)(F)F)cc(-c3ccccc3)nc12)N1CCC2(CC1)OCCO2,1.61%
5,NC(=S)NNc1cccc(Cl)c1,inactive
6,O=c1c2ccccc2nc2c3ccccc3c(NCc3ccco3)nn12,0.85%
7,Cc1cc(C(=O)Nc2c(C)n(C)n(-c3ccccc3)c2=O)cs1,28.9% (active)
8,COCCCNC(=O)CCn1c(=O)c2ccccc2n(CC(=O)Nc2c(C)cccc2C)c1=O,1.13%
9,Cc1nc(SCC(=O)c2ccccc2)n[nH]1,0.25%
10,CC(c1ccco1)N(C(=O)COc1ccccc1[N+](=O)[O-])c1ccccn1 (configuration not stated),0.73%
11,Cc1sc(-c2ccccn2)nc1OC(=O)c1ccc(Cl)cc1,inactive
12,CCC(C)NC(=O)Cn1nc([N+](=O)[O-])c(Cl)c1C (configuration not stated),0.92%
13,COc1ccc(-c2nc3nc(C)c(Cc4ccccc4)c(=O)n3[nH]2)cc1,10.2%
14,COc1ccccc1NC(=O)C1CC(=O)OC1c1ccccc1 (configuration not stated),inactive
15,CN1c2ccccc2C(O)=C(C(=O)Nc2ccccc2)S1(=O)=O,inactive
16,O=C(NCCc1cccs1)C1CC(c2ccc([N+](=O)[O-])cc2)=NO1 (configuration not stated),1.33%
17,CC(NC(=O)c1ccc(F)cc1)c1ccccc1 (configuration not stated),1.4%
18,CCS(=O)(=O)Nc1cccc(-c2nc3cccnc3s2)c1C,28.6% (active)
19,NC(=O)c1c(NC(=O)CSc2nnc(-c3ccco3)n2-c2ccccc2)sc2c1CCC2,inactive
20,CC(C)NC(=O)CSc1nnc2sc3ccccc3n12,29.1% (active)
21,Cc1ccc(/C=C/C(=O)c2c(C)cc(C)[nH]c2=O)cc1,35.2% (active)
22,CC(=O)Cc1nsc(NC(=O)c2ccc(-c3ccccc3Cl)o2)n1,inactive
23,O=c1[nH]c2cccnc2n1Cc1ccco1,1.89%
24,O=C(CSc1ccc2nnc(-c3ccccc3)n2n1)NCc1ccco1,3.91%
25,O=C(CCS(=O)(=O)c1cccc2nsnc12)NCc1ccccc1Cl,79.1% (active)
26,CC(C)CC(c1nnnn1C(C)(C)C)N1CCN(C2CCCC2)CC1 (configuration not stated),0.26%

row,SMILES,inhibition
1,c1ccc(OCc2nnc3sc(C4COc5ccccc5O4)nn23)cc1 (configuration not stated),inactive
2,COc1ccc(-c2cc(C(F)(F)F)nc(N3CCN(Cc4ccccc4)CC3)n2)cc1OC,inactive
3,CC(=O)Nc1ccc(Nc2ncnc3c2cnn3-c2cccc(C)c2)cc1,0.1%
4,CCS(=O)(=O)c1ccc2oc(SCC(=O)NCCC3=CCCCC3)nc2c1,10.4%
5,CCOC(=O)c1cnc(SCC(=O)N2CCc3ccccc32)nc1N,inactive
6,O=C(Nc1ccc(Cl)cc1)N1CCCC1,inactive
7,O=C(COc1ccc(Cl)cc1Cl)N1CCN(C/C=C/c2ccccc2)CC1,1.2%
8,Cc1c(C(=O)Nc2ccncc2)oc2ccccc12,inactive
9,N#Cc1ccc2ccn(CC(=O)NC3CCCCC3)c2c1,inactive
10,Cc1ccccc1N(CC(=O)NC1CCCC1)C(=O)c1oc(C(C)(C)C)cc1C,2.02%
11,O=C(Nc1ccccc1-c1ccccc1)c1ccco1,0.36%
12,O=C(NCc1cccs1)c1ccc(N2CCCCC2)nc1,26% (active)
13,COc1ccc(S(=O)(=O)Nc2cc(C)c(O)cc2C(C)C)cc1,inactive
14,CN1c2ccccc2C(O)=C(C(=S)Nc2ccccc2)S1(=O)=O,inactive
15,NS(=O)(=O)c1ccc(CCNC(=O)[C@@H]2CCCN2S(=O)(=O)c2ccccc2F)cc1,0.35%
16,Cc1ccc(-c2csc3ncn(/N=C/N(C)C)c(=O)c23)o1,0.16%
17,O=C(CSc1nnc(Cc2ccccc2)n1Cc1ccco1)NC1CCCC1,4.05%
18,CC(C)(C)c1ccc(OCCN2CCCC2)cc1,inactive
19,Cc1ccc2nc(SCC(=O)Nc3c(C)n(C)n(-c4ccccc4)c3=O)[nH]c2c1,inactive
20,Cc1ccc(CNC(=O)CCS(=O)(=O)c2cccc3nsnc23)cc1,0.45%
21,CCOC(=O)c1cnn(-c2ccccc2)c1-n1cccc1C(=O)C(=O)Nc1ccccc1C(F)(F)F,74.2% (active)
22,COC(=O)c1ccc(C2NC(=S)N(c3ccccc3)C(C)=C2C(=O)Nc2ccccc2OC)cc1 (configuration not stated),inactive
23,Clc1ccc(Nc2ncnc3c2cnn3-c2ccccc2)cc1,inactive
24,Cc1ccc2c(C)c(C(=O)Nc3cccnc3)oc2c1,90.2% (active)
25,O=C(CSc1ccc2nnc(-c3ccncc3)n2n1)NCc1ccco1,28.9% (active)
26,Cc1nc2nc(-c3ccc(Cl)cc3)[nH]n2c(=O)c1Cc1ccccc1,2.76%

row,SMILES,inhibition
1,O=C(Nc1cccc(O)c1)c1noc2c1CCc1ccccc1-2,66.5% (active)
2,O=C(Nc1ccc(-c2nnc(-c3ccco3)o2)cc1)C(c1ccccc1)c1ccccc1,0.04%
3,COc1ccc(C2C3=C(N=C4SCC(=O)N42)c2ccccc2CC3)cc1 (configuration not stated),1.1%
4,COc1ccccc1Cn1c(=O)c2ccccc2n2c(SCc3csc(C)n3)nnc12,0.93%
5,CCc1ccc(/C=C/C(=O)c2c(C)cc(C)[nH]c2=O)cc1,24.9%
6,CCSc1nnc([C@H](Cc2ccccc2)NC(=O)OC(C)(C)C)o1,26.7% (active)
7,Cc1c(NC(=O)c2cccc(F)c2)c(=O)n(-c2ccccc2)n1C,inactive
8,Cc1nc2ccccc2c(=O)n1C1CCCCCC1,1.75%
9,CN(C)c1cccc(C(=O)Nc2ccc3nc4n(c(=O)c3c2)CCCCC4)c1,26.5% (active)
10,O=S(=O)(c1ccccc1)N1C2CCC1CC(O)(c1cccnc1)C2 (configuration not stated),0.08%
11,Cc1noc(C)c1CSc1nc2sc(C)c(C)c2c(=O)n1C1CCCC1,25.2% (active)
12,Cn1nc([N+](=O)[O-])nc1Sc1nnc(-c2ccccc2)o1,28.3% (active)
13,COCCn1c(-c2cccs2)nc2c(c(=O)c3ccccc3n2C)c1=O,12.7%
14,COc1ccc(S(=O)(=O)Nc2ccc(C)cc2)cc1N(C)S(=O)(=O)c1ccc(Cl)cc1,inactive
15,O=C1CC(C(=O)Nc2ccccc2)C2(CCCCC2)O1 (configuration not stated),1.6%
16,O=C(c1ccco1)N1CCN(c2cc(C(F)(F)F)nc3ncnn23)CC1,1.54%
17,CC(C)(C)OC(=O)NCCc1nnc(SCc2ccc(Cl)cc2Cl)o1,4.81%
18,Cc1ccc(C2NC(=O)Cc3ccccc32)cc1 (configuration not stated),0.52%
19,COc1ccc(OC)c(C2=NOC(C(=O)Nc3cc(C)nn3-c3ccccc3)C2)c1 (configuration not stated),48.2% (active)
20,Cc1cc(C)n(S(=O)(=O)Cc2ccccc2)n1,0.57%
21,O=C(NC1CCCC1)C1(c2ccccc2)CCN(S(=O)(=O)c2ccccc2)CC1,1.06%
22,COC(=O)C(C(=O)OC)C(C[N+](=O)[O-])c1ccc(OC)cc1 (configuration not stated),inactive
23,Cc1cc(C)n(CC(O)Cn2c(C)c(C)c3ccccc32)n1 (configuration not stated),0.73%
24,O=C(O)c1ccc(CSCc2ccccc2F)o1,inactive
